Compound activity: PubChem, Milwaukee Institute for Drug Discovery
This is a sample that favours compounds with a hit; in the whole collection about 6.8% have one here.
Cy5 interf NS3h = Cy5 fluorescence quenchers or enhancers, artefact control for HCV NS3 helicase inhibitor project, biochemical, ChemBridge library, Cy5 readout; Cy5-dT15 DNA with NS3h, fluorescence interference; actives lie on both sides; signal over control mean, under 1 quenches; fluorescence interference ratio at 100 µM; 16,000 compounds, 6% hits;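 active = compound fluorescence over control fluorescence at most 0.8, a quencher, or at least a set upper limit, an enhancer; inactive = ratio between 0.8 and the set upper limit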
NS3h inh CB = HCV NS3 helicase inhibitors, primary screen, biochemical, fluorescence polarization, ChemBridge library. inhibition, % at 100 µM. NS3h Cy5-dT15 DNA binding. Hepatitis C virus NS3 helicase. 16,000 compounds, 1.6% hits;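 active = inhibition above the average over every tested compound plus 3 SD, cut at about 40% in these data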
Numbers without * were called inactive.

SMILES	Cy5 interf NS3h	NS3h inh CB
CC(=O)C(C(C)=O)C1=CC(=O)C(=O)c2ccccc21	0.53*	6
Nc1ccc[n+](CC(=O)c2ccccc2)c1	0.75*	-14
Cc1ccc(/C=C2\C(=O)NC(=O)N(Cc3ccccc3)C2=O)o1	1.1	22
Cc1c(Cl)cccc1NC(=O)/C(C#N)=C/c1ccc(-c2ccc(C(=O)O)cc2)o1	1.1	17
O=C(/C=C/c1ccccc1Cl)Nc1cccc(Br)c1	1	7
Cc1c(Cl)c([N+](=O)[O-])nn1CC(=O)N1CCCC1	1	-3
COc1ccc(-c2nc(-c3ccc(O)cc3)[nH]c2-c2ccc(OC)cc2)cc1	0.73*	7
COCCNC(=O)c1cc2nc(-c3ccccc3)cc(-c3ccccc3)n2n1	0.94	18
O=C(CCNc1ccccc1)c1ccc([N+](=O)[O-])cc1	1.1	10
COc1ccc(S(=O)(=O)Nc2ccc(I)cc2)cc1OC	0.89	14
COCCN1C(=O)/C(=C\c2ccc(-c3cccc([N+](=O)[O-])c3)o2)SC1=S	1.1	5
N#Cc1ccc2c(c1)nc1c3cccc4cccc(c(=O)n21)c43	0.65*	-4
COc1ccc(C2NC(=O)NC(C)=C2C(=O)Nc2cccc(Cl)c2)cc1 (stereo unspecified)	1	7
O=C1SC(Nc2ccccc2)C(=O)N1c1ccc(Br)cc1 (stereo unspecified)	1	7
COc1cccc(NC(=O)COc2cc(C)c(Cl)c(C)c2)c1	0.88	10
Cc1ccccc1/C=C1\SC(=NCc2ccccc2)N(Cc2ccccc2)C1=O	1	10
CCOc1ccc(-c2cc(C)n3nc(C(=O)N(C)Cc4ccccc4)cc3n2)cc1	0.97	23
COc1cc(NC(=O)c2cccc([N+](=O)[O-])c2)cc(OC)c1	1	18
O=C1NC(=Nc2cccnc2)S/C1=C\c1cccc(F)c1	0.8*	-26
CC1CCN(Cn2[nH]c(=O)ccc2=O)CC1	1.1	-15
CCOC(=O)c1sc(NC(=O)c2cc3n(n2)C(C(F)(F)F)CC(c2ccc4c(c2)OCO4)N3)c(C(=O)OCC)c1C (stereo unspecified)	1	2
O=C(Nc1c(C(=O)N2CCC(Cc3ccccc3)CC2)cnn1-c1ccccc1)c1cccc(F)c1	1	6
CC(=O)N(C)c1ccc(NC(=O)COc2ccc(Cl)cc2)cc1	1	8
CCCCOP(=O)(CC(=O)OC)CC(=O)OC	1	-2
O=C1OC2C=CC(Br)=CC2C=C1C(=O)N1CCSC1c1ccc2c3c(cccc13)CC2 (stereo unspecified)	1	13
SMILES	Cy5 interf NS3h	NS3h inh CB
CCc1nc2ccccc2n1Cc1ccc([N+](=O)[O-])cc1	1	4
O=C(Nc1c(C(=O)N2CCCCC2)cnn1-c1ccccc1)c1ccccc1Cl	1	3
O=C(c1ccc(Br)cc1)N1CCN(c2ccc(Cl)cc2[N+](=O)[O-])CC1	1	6
O=C(Nc1ccc(OCc2ccccc2)cc1)C(c1ccccc1)c1ccccc1	0.98	8
CC(C)NC(=O)NCC12CC3CC(CC(C3)C1)C2	0.97	-8
CCC(=O)Nc1ccc(S(=O)(=O)N2CCCCCC2)cc1	0.74*	-9
CCCN(CCC)C(=O)c1c(NC(=O)c2cccs2)sc2c1CCCCC2	0.67*	1
CN(C)c1ccc(/C=N\N=C2/NC(=O)C(Cc3ccc(Cl)cc3Cl)S2)cc1 (stereo unspecified)	0.98	9
Nc1ccc(C(=O)NCCNCCNC(=O)c2ccc(N)cc2)cc1	0.8*	15
O=C(Nc1ccc(S(=O)(=O)Nc2ncccn2)cc1)c1cccc(Br)c1	1.1	16
C=CCN1C(=O)CS/C1=N/N=C\c1cccc([N+](=O)[O-])c1	0.97	16
O=C(c1ccccc1)N1CCN(c2nc(-c3ccccc3)c3cc(Cl)ccc3n2)CC1	0.98	4
Cc1c(NC(=NS(=O)(=O)c2ccccc2)c2ccccc2)c(=O)n(-c2ccccc2)n1C	1	1
COc1ccc(C(=O)N/C(=C\c2ccc(-c3cccc([N+](=O)[O-])c3)o2)C(=O)NCCN2CCOCC2)cc1	0.92	6
Clc1ccc(CSc2nnc(-c3ccc(Br)cc3)o2)c(Cl)c1	0.98	-10
COc1ccc(NC(=O)C(=O)NCc2ccco2)cc1OC	1	10
O=C(N/C(=C/c1cccs1)C(=O)N1CCCCC1)c1ccccc1	1	0
Cc1ccc(-c2ccc(/C=C3/SC(=S)NC3=O)o2)cc1Cl	0.77*	6
CCOc1ccc(NC(=O)CSc2nnc(-c3ccc(OC)cc3)o2)cc1	0.74*	20
Cc1cc(C)nc(N=C(N)Nc2ccc(C(=O)O)cc2)n1	1.1	-14
COc1cc(NC(=O)c2cccc([N+](=O)[O-])c2)ccc1NC(=O)c1ccco1	0.73*	-15
Cc1cccc(NC(=O)C(=O)NCCCOC(C)C)c1	0.92	9
O=[N+]([O-])c1ccc(N2CCN(S(=O)(=O)c3ccccc3)CC2)c(Cl)c1	0.85	15
CC1CCCN(C(=O)c2ccccc2)C1 (stereo unspecified)	0.79*	6
Cc1nc(N=C(N)NC(=O)c2ccccc2N)nc2ccccc12	1.2*	17
SMILES	Cy5 interf NS3h	NS3h inh CB
COc1ccc(S(=O)(=O)N2CCN(C(=O)c3cccs3)CC2)cc1	0.69*	0
COc1ccc(C(=O)Nc2cc(C)nc3ccccc23)cc1OC	0.94	1
O=C(Nc1ccc(Cl)cc1)c1ccccc1C(F)(F)F	0.94	15
Cc1cccc(C(=O)Oc2ccc(/C=C3/SC(=S)N(c4ccccc4)C3=O)cc2)c1	1.1	4
Cc1ccc(S(=O)(=O)NC(=NC(Cc2ccccc2)C(=O)O)c2ccccc2)cc1 (stereo unspecified)	0.74*	20
O=[N+]([O-])c1ccc(C=Nc2ccc(Cl)c([N+](=O)[O-])c2)s1	0.95	-3
Cc1ccc(N(CC(=O)Nc2ccc(Oc3ccccc3)cc2)S(C)(=O)=O)cc1Cl	1	16
CCOC(=O)c1c(-c2ccccc2)oc2cc(Br)c(OCC(N)=O)cc12	0.9	8
O=C(CC1S/C(=N/N=C\c2ccccc2)NC1=O)Nc1ccccc1F (stereo unspecified)	1.2*	-8
COC(=O)c1ccc(C(=O)OC)c(NC(=O)Cc2ccccc2[N+](=O)[O-])c1	0.78*	10
C/C(=N/N=C1\NC(=O)C(CC(=O)Nc2ccc(C(=O)O)cc2)S1)c1ccc([N+](=O)[O-])cc1 (stereo unspecified)	1.1	7
COC(=O)C(=Cc1cc(Br)c(OCc2ccc([N+](=O)[O-])cc2)c(OC)c1)C(=O)OC	0.75*	6
CCC1=NN2C(=N)/C(=C/c3ccc(-c4ccc([N+](=O)[O-])cc4OC)o3)C(=O)N=C2S1	1.2*	9
CCOC(=O)C1=C(C)N=c2s/c(=C\c3ccc([N+](=O)[O-])o3)c(=O)n2C1c1ccc(OCC)cc1 (stereo unspecified)	0.86	-6
COc1ccc2oc(C)c(C(C)=O)c2c1	0.74*	16
O=[N+]([O-])c1cccc(C2=Nc3ccc([N+](=O)[O-])cc3ON2)c1	0.74*	2
COc1ccc(N(CC(=O)Nc2cccc(Br)c2)S(=O)(=O)c2ccc(C)cc2)c(OC)c1	1.1	-7
Cn1c(-c2cccc(Cl)c2)n[nH]c1=S	1	-3
CCN1C(=O)/C(=C\c2cccc(C)c2)SC1=S	0.94	-2
COc1cc(OC)cc(C(=O)O/N=C(/c2ccncc2)c2ccc([N+](=O)[O-])cc2)c1	0.61*	12
O=C(N/N=C/c1ccccc1O)c1cncc(Br)c1	0.98	11
